Legend:
Test in all cases: log2 ratio of Biotin-Ahx-Ub-VS probe labelling (fragment/DMSO); higher = less target engagement (more negative = stronger competition), active = hit call of the paper (q ≤ 0.05, log2 ratio ≤ -1)
Conditions in all cases: compound concentration: 200 uM; treatment time: 3 h
ALG13 = target: T1, ALG13 (UniProt Q9NP73)
T1 sequence (whole entry): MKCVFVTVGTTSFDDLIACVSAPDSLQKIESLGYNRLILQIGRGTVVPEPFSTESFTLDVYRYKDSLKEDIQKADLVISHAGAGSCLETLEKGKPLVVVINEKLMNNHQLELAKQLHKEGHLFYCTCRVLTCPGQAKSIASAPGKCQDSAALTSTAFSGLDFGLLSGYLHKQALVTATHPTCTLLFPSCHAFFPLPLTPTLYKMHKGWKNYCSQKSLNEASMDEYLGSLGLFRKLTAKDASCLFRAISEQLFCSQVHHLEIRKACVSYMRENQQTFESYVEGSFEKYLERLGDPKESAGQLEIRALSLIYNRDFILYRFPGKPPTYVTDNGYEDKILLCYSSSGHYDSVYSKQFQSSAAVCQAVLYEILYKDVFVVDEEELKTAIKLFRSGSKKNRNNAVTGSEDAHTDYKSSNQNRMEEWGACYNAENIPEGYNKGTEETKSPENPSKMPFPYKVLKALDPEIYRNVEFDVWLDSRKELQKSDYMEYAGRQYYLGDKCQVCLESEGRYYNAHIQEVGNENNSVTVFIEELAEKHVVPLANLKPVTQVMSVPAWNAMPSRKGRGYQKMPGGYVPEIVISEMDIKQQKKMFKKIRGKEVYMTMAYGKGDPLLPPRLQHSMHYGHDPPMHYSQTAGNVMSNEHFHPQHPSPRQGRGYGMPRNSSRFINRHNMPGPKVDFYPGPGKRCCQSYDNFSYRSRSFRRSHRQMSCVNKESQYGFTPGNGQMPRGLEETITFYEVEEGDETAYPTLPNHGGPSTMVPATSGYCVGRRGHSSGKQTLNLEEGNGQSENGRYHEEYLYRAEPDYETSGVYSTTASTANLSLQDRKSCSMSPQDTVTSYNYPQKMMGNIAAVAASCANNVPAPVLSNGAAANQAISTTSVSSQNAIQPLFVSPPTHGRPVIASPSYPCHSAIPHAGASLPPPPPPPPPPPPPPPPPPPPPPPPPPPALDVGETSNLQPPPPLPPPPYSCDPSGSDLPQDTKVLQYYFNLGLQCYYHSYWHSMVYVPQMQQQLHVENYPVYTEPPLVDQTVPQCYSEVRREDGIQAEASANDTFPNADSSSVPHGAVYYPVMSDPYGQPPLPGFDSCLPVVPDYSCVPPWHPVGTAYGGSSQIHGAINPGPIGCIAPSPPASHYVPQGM
In short: (§1)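 HEK293T lysate (495 µg per sample, in Tris/CHAPS/IGEPAL buffer with protease inhibitors) was treated in triplicate with fragment at 200 µM or with DMSO for 3 h. It was then treated with Biotin-Ahx-Ub-VS (0.5 µM final) for 1 h. Labelled DUBs were NeutrAvidin-enriched, digested with LysC and trypsin, and run by diaPASEF LC-MS/MS. Spectronaut label-free quantities were global-median-normalised. Values are average log2 ratios fragment/DMSO by unpaired t-test, using proteins with ≥2 unique peptides.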

ATXN3 = ATXN3 (UniProt P54252)
ATXN3, sequence (P54252 whole entry): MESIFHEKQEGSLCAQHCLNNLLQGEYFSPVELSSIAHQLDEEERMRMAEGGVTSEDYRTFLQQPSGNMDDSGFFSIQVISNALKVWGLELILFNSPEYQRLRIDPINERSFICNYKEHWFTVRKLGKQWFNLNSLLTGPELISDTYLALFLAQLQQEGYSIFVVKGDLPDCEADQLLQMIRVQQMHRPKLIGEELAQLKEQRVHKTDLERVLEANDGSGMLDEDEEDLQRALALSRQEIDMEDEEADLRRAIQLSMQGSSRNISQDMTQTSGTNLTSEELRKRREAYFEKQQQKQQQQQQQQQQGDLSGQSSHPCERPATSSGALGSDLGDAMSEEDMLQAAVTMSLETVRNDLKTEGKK
In short: as §1

BAP1 = target: T2, BAP1 (UniProt Q92560)
T2 sequence (whole entry): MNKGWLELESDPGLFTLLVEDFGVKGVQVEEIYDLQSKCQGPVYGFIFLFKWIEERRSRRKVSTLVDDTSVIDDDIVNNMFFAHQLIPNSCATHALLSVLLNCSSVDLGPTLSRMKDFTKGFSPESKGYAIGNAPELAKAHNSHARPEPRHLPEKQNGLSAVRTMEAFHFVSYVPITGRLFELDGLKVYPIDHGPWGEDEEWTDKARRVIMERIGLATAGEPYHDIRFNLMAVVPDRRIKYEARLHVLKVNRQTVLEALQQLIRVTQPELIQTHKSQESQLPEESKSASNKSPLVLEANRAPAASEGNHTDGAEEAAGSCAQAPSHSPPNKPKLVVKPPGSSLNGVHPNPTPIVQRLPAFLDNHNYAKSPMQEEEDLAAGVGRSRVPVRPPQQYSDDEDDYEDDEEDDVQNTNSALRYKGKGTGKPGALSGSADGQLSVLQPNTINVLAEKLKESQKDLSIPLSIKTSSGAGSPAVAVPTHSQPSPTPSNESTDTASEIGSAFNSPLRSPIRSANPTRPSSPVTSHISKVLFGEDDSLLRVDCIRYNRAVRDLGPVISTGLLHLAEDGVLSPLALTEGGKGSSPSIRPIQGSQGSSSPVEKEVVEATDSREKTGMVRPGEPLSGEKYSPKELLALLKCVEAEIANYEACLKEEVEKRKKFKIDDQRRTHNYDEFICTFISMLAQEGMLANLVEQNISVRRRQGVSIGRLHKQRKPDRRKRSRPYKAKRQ
In short: as §1

EIF3F = EIF3F (UniProt O00303)
EIF3F, sequence (O00303 whole entry): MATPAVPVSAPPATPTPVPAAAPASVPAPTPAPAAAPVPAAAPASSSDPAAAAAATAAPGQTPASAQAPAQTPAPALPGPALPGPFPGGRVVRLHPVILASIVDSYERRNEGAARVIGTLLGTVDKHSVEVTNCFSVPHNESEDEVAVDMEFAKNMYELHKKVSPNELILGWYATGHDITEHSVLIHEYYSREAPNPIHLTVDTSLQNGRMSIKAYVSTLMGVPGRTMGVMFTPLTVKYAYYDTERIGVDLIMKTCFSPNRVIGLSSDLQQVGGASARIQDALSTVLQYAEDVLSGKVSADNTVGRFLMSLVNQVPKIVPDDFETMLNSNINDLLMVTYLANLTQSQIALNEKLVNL
In short: as §1

EIF3H = EIF3H (UniProt O15372)
EIF3H, sequence (O15372 whole entry): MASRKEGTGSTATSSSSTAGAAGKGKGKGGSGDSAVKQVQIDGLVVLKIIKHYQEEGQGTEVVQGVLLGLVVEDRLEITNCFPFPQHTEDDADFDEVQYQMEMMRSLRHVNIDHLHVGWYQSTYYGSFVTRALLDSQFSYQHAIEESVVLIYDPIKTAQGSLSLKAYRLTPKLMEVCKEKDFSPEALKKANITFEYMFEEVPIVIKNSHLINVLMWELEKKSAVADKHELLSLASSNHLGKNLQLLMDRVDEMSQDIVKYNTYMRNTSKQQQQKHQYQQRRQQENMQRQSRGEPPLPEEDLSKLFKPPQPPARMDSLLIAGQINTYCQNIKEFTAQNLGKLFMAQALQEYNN
In short: as §1

FAM105A = target: T3, FAM105A (UniProt Q9NUU6)
T3 sequence (whole entry): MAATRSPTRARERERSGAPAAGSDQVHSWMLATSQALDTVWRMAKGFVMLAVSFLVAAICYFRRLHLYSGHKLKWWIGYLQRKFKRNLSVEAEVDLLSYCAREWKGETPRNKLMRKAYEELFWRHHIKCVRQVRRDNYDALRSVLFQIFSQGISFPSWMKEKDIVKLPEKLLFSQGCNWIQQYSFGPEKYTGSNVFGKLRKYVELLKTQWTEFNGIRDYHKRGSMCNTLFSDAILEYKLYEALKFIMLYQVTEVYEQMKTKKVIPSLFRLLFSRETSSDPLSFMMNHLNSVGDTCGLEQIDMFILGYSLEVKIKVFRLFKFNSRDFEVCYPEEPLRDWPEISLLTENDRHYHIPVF
In short: as §1

OTUB1 = OTUB1 (UniProt Q96FW1)
OTUB1, sequence (Q96FW1 whole entry): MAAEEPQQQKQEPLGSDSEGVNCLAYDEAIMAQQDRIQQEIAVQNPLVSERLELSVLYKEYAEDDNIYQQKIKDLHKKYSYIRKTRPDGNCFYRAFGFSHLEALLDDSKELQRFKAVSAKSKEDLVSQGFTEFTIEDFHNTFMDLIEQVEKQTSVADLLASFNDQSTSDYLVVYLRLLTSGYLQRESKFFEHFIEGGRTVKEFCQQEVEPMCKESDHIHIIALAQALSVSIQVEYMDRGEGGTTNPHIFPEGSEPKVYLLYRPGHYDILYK
In short: as §1

OTUD4 = target: T4, OTUD4 (UniProt Q01804)
T4 sequence (whole entry): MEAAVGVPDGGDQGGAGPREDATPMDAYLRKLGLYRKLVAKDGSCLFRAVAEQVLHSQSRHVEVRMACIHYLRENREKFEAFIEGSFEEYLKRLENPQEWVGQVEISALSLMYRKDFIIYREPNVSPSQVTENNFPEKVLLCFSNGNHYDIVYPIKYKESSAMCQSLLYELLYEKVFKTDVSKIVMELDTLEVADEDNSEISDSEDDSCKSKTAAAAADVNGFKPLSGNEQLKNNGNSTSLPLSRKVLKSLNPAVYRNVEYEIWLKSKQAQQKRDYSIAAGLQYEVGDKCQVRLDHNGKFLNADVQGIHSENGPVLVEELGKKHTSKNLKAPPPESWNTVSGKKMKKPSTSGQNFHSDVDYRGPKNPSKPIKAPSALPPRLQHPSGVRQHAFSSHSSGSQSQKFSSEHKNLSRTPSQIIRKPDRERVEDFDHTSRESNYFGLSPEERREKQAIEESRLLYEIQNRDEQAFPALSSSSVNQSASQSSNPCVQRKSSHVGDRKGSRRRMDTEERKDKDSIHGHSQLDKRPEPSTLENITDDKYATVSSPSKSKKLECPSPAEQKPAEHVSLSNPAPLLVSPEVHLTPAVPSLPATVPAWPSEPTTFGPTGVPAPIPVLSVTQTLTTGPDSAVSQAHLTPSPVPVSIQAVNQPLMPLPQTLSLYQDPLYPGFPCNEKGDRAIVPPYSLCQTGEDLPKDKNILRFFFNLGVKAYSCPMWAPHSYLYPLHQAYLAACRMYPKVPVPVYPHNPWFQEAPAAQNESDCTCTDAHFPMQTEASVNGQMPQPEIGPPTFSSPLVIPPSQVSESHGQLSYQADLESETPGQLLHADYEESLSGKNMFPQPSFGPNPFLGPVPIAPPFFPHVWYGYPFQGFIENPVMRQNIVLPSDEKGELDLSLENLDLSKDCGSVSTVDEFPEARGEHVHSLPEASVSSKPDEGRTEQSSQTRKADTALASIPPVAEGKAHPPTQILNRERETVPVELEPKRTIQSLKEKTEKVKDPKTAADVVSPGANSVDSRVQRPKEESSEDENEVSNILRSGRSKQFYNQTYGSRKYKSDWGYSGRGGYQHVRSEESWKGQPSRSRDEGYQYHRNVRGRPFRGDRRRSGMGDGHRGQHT
In short: as §1

OTUD5 = target: T5, OTUD5 (UniProt Q96G74)
T5 sequence (whole entry): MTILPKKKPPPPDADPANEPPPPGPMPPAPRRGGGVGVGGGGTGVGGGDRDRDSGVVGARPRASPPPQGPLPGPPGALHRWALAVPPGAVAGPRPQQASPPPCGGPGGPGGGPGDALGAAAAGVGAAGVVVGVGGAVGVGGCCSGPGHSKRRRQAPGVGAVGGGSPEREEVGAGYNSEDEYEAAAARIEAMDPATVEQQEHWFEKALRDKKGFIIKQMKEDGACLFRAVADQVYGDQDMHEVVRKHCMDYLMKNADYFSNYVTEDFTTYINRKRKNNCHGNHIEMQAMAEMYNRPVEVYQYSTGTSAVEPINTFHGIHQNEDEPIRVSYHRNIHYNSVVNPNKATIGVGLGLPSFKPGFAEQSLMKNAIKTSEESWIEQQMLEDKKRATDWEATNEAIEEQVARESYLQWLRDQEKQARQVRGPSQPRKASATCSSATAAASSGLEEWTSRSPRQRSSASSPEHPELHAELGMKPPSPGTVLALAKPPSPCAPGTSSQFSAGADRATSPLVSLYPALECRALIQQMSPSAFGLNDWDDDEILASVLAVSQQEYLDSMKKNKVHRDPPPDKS
In short: as §1

Measured: log2 ratio of Biotin-Ahx-Ub-VS probe labelling

Cc1ccc(CNC(=O)CCl)nc1C.Cl
active: BAP1 -1.57
inactive: ALG13 -0.419 | ATXN3 -0.055 | EIF3F -0.526 | EIF3H 0.278 | FAM105A -0.225 | OTUB1 -0.192 | OTUD4 -0.29 | OTUD5 -0.221
